Results taken from PubChem BioAssay (NCATS).
Inconclusive results are not listed. Calls of active or inactive are those of the source. Calls follow the shape of the dose curve; as a rule, active = well fitted curve in the direction sought with a large enough effect; inconclusive = small, poorly fitted or top-dose-only effect, or another doubt; inactive = no such curve, though single readings can be large; an effect the other way counts as inactive or inconclusive.

Columns and labels:
[1] = MultiTox-Fluor Cytotoxicity Assay - LYMP1-003 - Dead Cells (AID 961);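 also: cells exposed to compound for 16 h at 37 °C; nearly all actives have a fitted effect of over 70% in size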
Procedure, shortened: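 Acute toxicity is scored as increased dead-cell protease activity in human lymphoblastoid LYMP1-003 cells after 16 h compound exposure in complete culture medium. Activity is normalized to DMSO basal and 15 uM tetraoctylammonium bromide as full response.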

[2] = Cell Viability - LYMP1-003 - Assay at 24 hr (AID 963)
Procedure, shortened: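 Human lymphoblastoid LYMP1-003 cells, 2500/well, treated 24 h at 37 C in complete medium. Viability read as intracellular ATP by CellTiter-Glo luminescence after 30 min at room temperature; AC50 from Hill-equation fits of qHTS concentration-response.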

[3] = Cell Viability - LYMP1-003 - Assay at 40 hr (AID 964); also: series mostly up to about 92 µM; nearly all actives have a fitted effect of over 60% in size
Procedure, shortened: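 LYMP1-003 human lymphoblastoid cells, 2500/well, preincubated 5 h at 37 C, then treated with compound for 40 h at 37 C. Intracellular ATP read by CellTiter-Glo luminescence after 30 min at room temperature; AC50 from Hill-equation fits.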

[4] = Cell Viability - LYMP2-003 (AID 965);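 also: cells exposed to compounds for 24 h before reading; nearly all actives have a fitted effect of over 50% in size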
Procedure, shortened: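 CellTiter-Glo luminescence quantified ATP loss after 24 h compound treatment of LYMP2-003 lymphoblastoid cells at 37 C. Titration series were fitted with the standard Hill equation to give AC50.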

[5] = Cell Viability - LYMP2-004 (AID 966); also: nearly all actives have a fitted effect of over 65% in size
Procedure, shortened: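 Lymphoblastoid LYMP2-004 cells, 2500 per well, were preincubated for 5 hr and then treated with compound for 24 h at 37 C in complete medium. Viability was read as cellular ATP by CellTiter-Glo luminescence, and AC50 values were taken from Hill fits to concentration-response data.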

[6] = Cell Viability - LYMP2-005 (AID 967); also: series mostly up to about 92 µM
Procedure, shortened: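 LYMP2-005 human lymphoblastoid cells (2500/well) were treated with compounds for 24 h at 37 C. Intracellular ATP was then measured by CellTiter-Glo luminescence after 30 min at room temperature. AC50 values came from Hill-equation fits of qHTS concentration-response data.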

[7] = Cell Viability - LYMP2-009 (AID 968); also: series mostly up to about 92 µM; nearly all actives have a fitted effect of over 55% in size
[8] = Cell Viability - LYMP2-011 (AID 969);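 also: cells exposed to compound for 24 hours; nearly all actives have a fitted effect of over 60% in size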
Procedure, shortened: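 2500 cells/well in complete medium, compound-treated 24 h at 37 C. Viability read as intracellular ATP by CellTiter-Glo luminescence after 30 min at room temperature. AC50 from Hill fits of qHTS concentration-response data.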

[9] = Cell Viability - LYMP2-013 (AID 970); also: series mostly up to about 92 µM; nearly all actives have a fitted effect of over 55% in size
Procedure, shortened: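 Human lymphoblastoid LYMP2-013 cells, 2500/well, treated 24 h at 37 C in complete medium; viability as intracellular ATP by CellTiter-Glo luminescence after 30 min. AC50 from Hill fits of qHTS concentration-response.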

Measured: outcome

Cc1ccc(N)cc1O
inactive: [1] | [2] | [3] | [4] | [5] | [6] | [7] | [8] | [9]

CC(=O)O[C@@H]1CC(C)=C2[C@H]1[C@H](C)CC[C@H]2/C=C(\C)C(=O)O
inactive: [1] | [2] | [3] | [4] | [5] | [6] | [7] | [8] | [9]
